± gives the standard deviation of the averaged measurements. Over roughly 25,000 sequences, “ln(normalized median fluorescence intensity)” has its median near 8.6; the highest 2% begin near 10. The list comes from a sample in which the highest values are over-represented; it also holds similar and randomly drawn sequences.
Each sequence was assayed on PfAP2-EXP AP2 domain (GST-tagged) (assay: gcPBM binding intensity (ln(normalized median fluorescence intensity)); higher = stronger DNA binding).
Summary of the method: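 GST-tagged P. falciparum DNA-binding domains, expressed in E. coli (about 25 μg on average), were applied for 1 h to an Agilent 4 × 180k array of primer-extended double-stranded 36-bp intergenic genomic probes plus negative controls. The binding buffer was 1× PBS with 1% milk, 0.2 mg/ml BSA, 0.5% salmon testes DNA and 0.03% Triton X-100. Bound protein was detected with Alexa488 anti-GST antibody and scanned at 488 nm. Binding intensity is the highest Masliner-normalised natural-log median intensity across replicate spots of either probe orientation.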

Sequence | gcPBM binding intensity (ln)
AAATATAAAAAAAAAAGTACTTTGTTACTTTTCTAT [XGTACX_site6034] | 8.04 ± 0.36
TATATATATATATATGCATGCCATATGATATATATA [TGCATGCA_site109] | 10.3 ± 0.27
TAAATAATAATAAAATGTACATTATATATGTATATG [XGTACX_site8672] | 8.44 ± 0.36
TTTATTTAAAAAATAAAAAAAAAAAAAAAAAAAAAA [CACACA_negctrl_site1670] | 7.82 ± 0.38
ATATTTTATATAATAGTGCAAATAATATTAAATAAT | 8.66 ± 0.21
GTAAGAAACAGACACACACACATATATATATATATA [CACACA_site794] | 10.2 ± 0.24
TTAATACTTTTTTCTGTACACACTTGATTTACTATA [CACACA_site2799] | 8.95 ± 0.44
AAAATAAAAATAAAAGCACACATAAATATATATATA [CACACA_site8409] | 9.64 ± 0.28
TAAAAAAAAATAAAAAGTACATATATATATATATAT [XGTACX_site1155] | 10.3 ± 0.46
GTTACATACAGATACACACACATATATATATATATA [CACACA_site4652] | 10.2 ± 0.15
TATTAATTATAAGATGCATGTGCAAAAATATGTTCC [TGCATGCA_site51] | 9.01 ± 0.36
TGTAGTCTGGAGAAAAGTACATAGTATCTGGTAACC [XGTACX_site2025] | 8.62 ± 0.38
TTTAAAAAGTTATGAAGTACATATATATATATATAT [XGTACX_site2188] | 10.2 ± 0.29
TATATATATAATATATGTACATATTAATTATGTATA [XGTACX_site5366] | 8.79 ± 0.13
TATATAAACATATAAACATGCAATATATATATGTTA [TGCATGCA_site765] | 8.43 ± 0.2
TATAAAATGTAATCTGAACACACATATTTTTTTAAT [CACACA_site8521] | 8.11 ± 0.37
TATAAGCAAAAACACACACACATATATATATATATA [CACACA_site3804] | 10.3 ± 0.28
ATAAATAAATAAAAGCGTACATATATATAAAATATA [XGTACX_site8107] | 8.63 ± 0.27
AGTGTGCTCAGCTTAGCACAAATTGGAATACCATGT [CACACA_negctrl_site367] | 8.63 ± 0.4
ATATAAATATAAACATGTACATATATATATATATAT [XGTACX_site2824] | 10.3 ± 0.79
AACAGACATAGACACACACACATATATTTATTTATA [CACACA_site7571] | 8.64 ± 0.4
TTGTATTATTATGTTGCACACATTTTATATAAAATA [CACACA_site3641] | 9.06 ± 0.31
AAAAAAAAAAAAAACACACATACATACATACATATA [CACACA_site4121] | 8.55 ± 0.16
TTTTTAATTTACTGTCATAGGTACCTTAACTTATCA [CACACA_negctrl_site1664] | 8.72 ± 0.49
ATATATATATATAAAGGTACACATTTATTAAATATA [XGTACX_site7102] | 10.1 ± 0.12

Source: the supplement of paper PMC11417369
